Test results taken from PubChem BioAssay AID504357 (The Scripps Research Institute Molecular Screening Center, 2011).
Screen size: about 340,000 compounds; about 700 (0.21%) were called active. No stated cut-off is given here; in the data, active means inhibition above about 22% (passing the limit was not always enough); inactive means the rest. The full list was thinned out, with actives kept by preference.

Target: Mu-type opioid receptor (Homo sapiens) + Delta-type opioid receptor (Homo sapiens) (UniProt P35372+P41143)
Assay: OPRM1-OPRD1 heterodimer inverse agonism – cell-based, luminescence, primary screen (AID 504357);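 further: 0% = cells with DMSO and 100% = wells without cells with DMSO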
Conditions: cell-based MOR-DOR heterodimer luminescence, at 9.3 µM, hits give high values

Chain of Mu-type opioid receptor (Homo sapiens) + Delta-type opioid receptor (Homo sapiens) (P35372 whole entry, looked up): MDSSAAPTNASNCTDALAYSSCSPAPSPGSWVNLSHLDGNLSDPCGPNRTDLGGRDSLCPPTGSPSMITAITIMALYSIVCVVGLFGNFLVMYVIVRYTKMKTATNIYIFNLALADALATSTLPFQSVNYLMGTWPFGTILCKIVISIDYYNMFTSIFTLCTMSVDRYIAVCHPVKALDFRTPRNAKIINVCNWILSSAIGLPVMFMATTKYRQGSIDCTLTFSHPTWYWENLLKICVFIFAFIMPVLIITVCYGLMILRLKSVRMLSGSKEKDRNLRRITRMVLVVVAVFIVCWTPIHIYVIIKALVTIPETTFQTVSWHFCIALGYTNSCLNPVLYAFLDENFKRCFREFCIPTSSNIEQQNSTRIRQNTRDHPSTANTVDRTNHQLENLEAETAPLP
Chain of Mu-type opioid receptor (Homo sapiens) + Delta-type opioid receptor (Homo sapiens) (P41143 whole entry, looked up): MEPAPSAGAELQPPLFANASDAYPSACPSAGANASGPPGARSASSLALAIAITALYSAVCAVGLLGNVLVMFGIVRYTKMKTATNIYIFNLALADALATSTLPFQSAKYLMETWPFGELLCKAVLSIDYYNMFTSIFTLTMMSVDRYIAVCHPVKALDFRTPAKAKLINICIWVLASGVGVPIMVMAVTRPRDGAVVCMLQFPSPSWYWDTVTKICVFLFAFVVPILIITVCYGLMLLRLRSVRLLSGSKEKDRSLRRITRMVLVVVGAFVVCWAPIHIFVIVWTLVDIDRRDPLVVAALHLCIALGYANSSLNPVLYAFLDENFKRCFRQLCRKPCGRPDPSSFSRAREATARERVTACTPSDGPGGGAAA

Row | SMILES | inhibition
1 | COc1cc(Cn2c(N)c(C(=O)NCc3ccco3)c3nc4ccccc4nc32)cc(OC)c1OC | 1.03% (inactive)
2 | CCOC(=O)c1c(N)n(CCN2CCOCC2)c2nc3ccccc3nc12 | 30.9% (active)
3 | O=C(OCCN1CCOCC1)C1(c2ccccc2)CCCC1 | 1.05% (inactive)
4 | CCc1nnc(NS(=O)(=O)c2ccc(N=Cc3c(O)n(-c4ccccc4)c(=O)[nH]c3=O)cc2)s1 | 14.4% (inactive)
5 | COC(=O)C1=C(c2ccc(F)cc2OCc2ccccc2)C[C@@H]2CC[C@H]1N2C(=O)NCc1ccc2[nH]ccc2c1 | -2.75% (inactive)
6 | CCOC(=O)c1c(N)n(Cc2ccccc2)c2nc3ccccc3nc12 | 37% (active)
7 | CNCC(O)c1cc(F)c(OCc2ccccc2)c(OCc2ccccc2)c1F (stereo not given) | -9.33% (inactive)
8 | O=C(NC(c1ccc(Cl)cc1)P(=O)(Oc1ccccc1)Oc1ccccc1)OCc1ccccc1 (stereo not given) | -3.43% (inactive)
9 | CC(C)Nc1nc(Cl)nc(NC(C)C)n1 | 6.88% (inactive)
10 | Cc1nn(-c2ccccc2)c(C)c1NC(=O)COC(=O)Cc1ccccc1 | 21% (inactive)
11 | CC(=O)OC1C2(CC3N4C(=O)C5(CO)SSC4(CC31O)C(=O)N5C)OC(C)C(C)(C)C2=O (stereo not given) | 102% (active)
12 | CC1=CC(=Cc2sc3ccccc3[n+]2C)C=C(C)O1 | 17.5% (active)
13 | Clc1ccc2nc3c(c(-c4ccccc4)c2c1)CNCC3 | 8.41% (inactive)
14 | CCC(=O)OC(Cc1ccccc1)(c1ccccc1)C(C)CN(C)C (stereo not given) | 8.03% (inactive)
15 | CC(C)(C)c1ccc(OC(=O)N2CCCCC2)cc1 | -27.7% (inactive)
16 | CCC(=O)CC(c1ccc([N+](=O)[O-])cc1)c1c(O)c2ccccc2oc1=O (stereo not given) | 14.4% (inactive)
17 | CN(C)CC1CCCCC1=O (stereo not given) | 10.9% (inactive)
18 | CC(=NCc1ccc2c(c1)OCO2)c1c(O)[nH]c(=O)[nH]c1=O | -10.5% (inactive)
19 | CN(C)S(=O)(=O)c1cc(C(=O)N2CCC(C(=O)O)(c3ccccc3)CC2)ccc1Cl | 19.2% (inactive)
20 | CC/C(=N\NC(=O)c1ccccc1O)c1c(O)n(Cc2ccccc2)c(=O)[nH]c1=O | 9.92% (inactive)
